The results in this text go back to PubChem BioAssay (NCI).

The nature of assay [1]: NCI Yeast Anticancer Drug Screen. Data for the rad50 strain (AID 155).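 Further: 0% = growth of vehicle-only cultures of the same strain.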 The note with it: S. cerevisiae rad50 strain growth inhibition; at 50.0 µM; hits give high values. The method, boiled down:
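DNA repair mutant yeast, compound exposure, growth read-out; inhibition is taken relative to vehicle.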

Assay [2] is described as follows: NCI Yeast Anticancer Drug Screen. Data for the mec2-1 strain (AID 157). As to conditions: S. cerevisiae mec2-1 strain, at 50.0 µM, hits give high values. An outline of the steps: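 mec2-1 yeast strain, carrying an alteration in DNA damage repair or cell cycle control, was exposed to compounds; growth inhibition was measured relative to vehicle-treated controls.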

The nature of assay [3]: NCI Yeast Anticancer Drug Screen. Data for the sgs1 mgt1 strain (AID 161).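 Further: 0% = growth of cultures given vehicle only.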 The note with it: S. cerevisiae sgs1 mgt1 strain, at 50.0 µM, hits give high values. An outline of the steps:
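Growth of a repair-deficient yeast mutant was monitored after compound treatment and expressed as inhibition relative to vehicle-treated cultures.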

Assay [4] is described as follows: NCI Yeast Anticancer Drug Screen. Data for the cln2 rad14 strain (AID 165).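 Further: 0% = growth equal to vehicle treated cultures.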 The note with it: S. cerevisiae cln2 rad14 strain, at 50.0 µM, hits give high values. An outline of the steps:
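Yeast carrying cln2 and rad14 alterations (cell cycle control and DNA damage repair) were exposed to compounds. Growth inhibition was measured against vehicle-treated controls.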

A short description of assay [5]: NCI Yeast Anticancer Drug Screen. Data for the bub3 strain (AID 167). The note with it: S. cerevisiae bub3 mutant strain, at 50.0 µM, hits give high values. An outline of the steps: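 In this screen, a yeast mutant lacking normal mitotic checkpoint function is challenged with compound. Relative growth versus vehicle gives the inhibition value.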
The nature of assay [6]: NCI Yeast Anticancer Drug Screen. Data for the mlh1 rad18 strain (AID 175). The note with it: S. cerevisiae mlh1 rad18 strain growth inhibition; at 50.0 µM; hits give high values. An outline of the steps:
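Growth inhibition of the yeast strain was measured after compound exposure and expressed relative to vehicle-treated controls. The strain carries defined defects in DNA damage repair.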

Compounds without any hit were thinned out: in the full panel of roughly 79,000, 15% have a hit. A number with no mark means an inactive call. The source made the active and inactive calls. No stated cut-off is given here; in the data, active means growth inhibition above about 70%; inactive means the rest.

Turning to `COC(=O)CCCc1ccccc1N`, the growth inhibition is -5.65% in assay [1]; -8.8% in assay [2]; -18.9% in assay [3]; -35.8% in assay [4]; 3.1% in assay [5]; -15.9% in assay [6].
Regarding `OC(c1cc(C(F)(F)F)nc2c(Cl)cc(Cl)cc12)C1CCCCN1` (stereo not given), the growth inhibition was 7.2% in assay [1]; -22.4% in assay [2]; -5% in assay [3]; -3.4% in assay [4]; 8.75% in assay [5]; 22.9% in assay [6].
With `c1ccc(C2(c3ccccc3)Oc3ccccc3O2)cc1`, the growth inhibition was -10.1% in assay [1]; 3.65% in assay [2]; -6.45% in assay [3]; -37.5% in assay [4]; -6.4% in assay [5]; 7.3% in assay [6].
In the case of `O=C(C[N+]1(c2ccccc2)CCOCC1)c1ccccc1`, the growth inhibition in assay [1] was 28.4%; in assay [2], 5.6%; in assay [3] it was -13.8%; in assay [4], 4.7%; in assay [5] it was -4.25%; in assay [6], 21.1%.
Consider `CC1(C)Cc2ccccc2C1=O`, for which the growth inhibition in assay [1] was 16.1%; in assay [2], -4.85%; in assay [3], 4%; in assay [4] it was -53.6%; in assay [5] it was -1.65%; in assay [6] it was -2%.
On to `Cc1ccc(C2=NO[C@@H]3C(=O)N(c4ccc(Cc5ccc(N6C(=O)[C@H]7C(c8ccc(C)cc8)=NO[C@H]7C6=O)cc5)cc4)C(=O)[C@H]23)cc1`, for which the growth inhibition was -0.4% in assay [1]; 30.1% in assay [2]; 29.1% in assay [3]; 32.4% in assay [4]; 31.1% in assay [5]; 20.1% in assay [6].
On to `CCOC(=O)NC(=O)CC#N`, for which the growth inhibition in assay [1] was -5.5%; in assay [2], -29.8%; in assay [3], 13.4%; in assay [4], 5.05%; in assay [5], -4.2%; in assay [6], 10.7%.
`COc1ccc(NC(=O)NCc2ccc(C)c(C)c2)cc1`: the growth inhibition in assay [1] was -0.8%; in assay [2], 38.8%; in assay [3], 22.3%; in assay [4], -3.05%; in assay [5], 20.1%; in assay [6], 35%.
For `NC(CCCCC(=O)O)C(=O)O` (stereo not given), the growth inhibition in assay [1] is -30.1%; in assay [2], -22.3%; in assay [3], -12.9%; in assay [4] it was -38.2%; in assay [5], -11.2%; in assay [6] it was 0.15%.
As for `c1ccc2c(c1)ccc1cccc[n+]12`, the growth inhibition in assay [1] was -25.4%; in assay [2], -7.75%; in assay [3] it was -13%; in assay [4], -12.4%; in assay [5], -16.7%; in assay [6], -36.6%.
Consider `O=C(NCc1ccc([N+](=O)[O-])cc1)c1ccccc1`, for which the growth inhibition in assay [1] is 4.15%; in assay [2], 4.45%; in assay [3], -6.4%; in assay [4] it was 10.1%; in assay [5], 0.85%; in assay [6] it was 6.7%.
For `CC[Si](/C=C(/C)C(C)(C)C)(CC)CC`, the growth inhibition in assay [1] is 0.9%; in assay [2], -21.9%; in assay [3], -7.05%; in assay [4], -34.1%; in assay [5], -8.05%; in assay [6], -5.1%.
As to `CCCCCCCCC(Br)C(Br)CCCCCCCC(=O)NCCCOC` (stereo not given), the growth inhibition in assay [1] was -2.45%; in assay [2] it was -13.5%; in assay [3], 1.95%; in assay [4], -33.1%; in assay [5], 1.95%; in assay [6] it was 18.3%.
For `O=C1c2ccccc2C2(O)NC(=S)N(c3ccccc3)C12O` (stereo not given), the growth inhibition in assay [1] was -14.2%; in assay [2], -20.8%; in assay [3], 4.95%; in assay [4], 15.4%; in assay [5] it was 6.2%; in assay [6] it was -2.1%.
For the compound `N#Cc1ccc(CC(=O)O)cc1`, the growth inhibition was 25.2% in assay [1]; -16.5% in assay [2]; 6.9% in assay [3]; 0.35% in assay [4]; -7.95% in assay [5]; -7.75% in assay [6].
Turning to `CCN(CC)C1C(=O)NC1C#Cc1ccccc1` (stereo not given), the growth inhibition in assay [1] is 19%; in assay [2] it was 6.5%; in assay [3], 7.05%; in assay [4], 5.95%; in assay [5], 7.6%; in assay [6], 15.6%.
Take `O=P(O)(O)c1ccc(Cl)cc1`: the growth inhibition in assay [1] was -1.8%; in assay [2], -1.3%; in assay [3], -1.65%; in assay [4], 8.7%; in assay [5], 8.55%; in assay [6] it was -9.4%.
In the case of `CCN(CC)CCCC(C)NC(=O)c1ccc2c(c1)C(=O)c1ccccc1C2=O` (stereo not given), the growth inhibition is 6% in assay [1]; 19.1% in assay [2]; 16.9% in assay [3]; 36.4% in assay [4]; -17.7% in assay [5]; -33.9% in assay [6].
As to `O=C1c2ccccc2C(=O)N1/N=N/N1C(=O)c2ccccc2C1=O`, the growth inhibition is 97.5% (active) in assay [1]; 97.7% (active) in assay [2]; 98.1% (active) in assay [3]; 96.1% (active) in assay [4]; 98.6% (active) in assay [5]; 97% (active) in assay [6].
As for `BrC/C(=N\N1CCCCC1)c1ccc(Br)cc1`, the growth inhibition in assay [1] was 6.55%; in assay [2] it was -7.95%; in assay [3], -8.05%; in assay [4], 24.6%; in assay [5] it was 16.6%; in assay [6], 14%.
